Test results: the supplement of paper PMC10338343
± gives the standard deviation.

Test system: MILI (PIWIL2) piRISC loaded with L1MC piRNA (26 nt)
Assay: pre-steady-state target cleavage rate (min^-1); guide: L1MC piRNA 5'p-UAACUAAAUACUAUGCAAGCUGUAGG; MIWI and MILI are mouse PIWI proteins and EfPiwi is from a freshwater sponge; tags in brackets are library labels; higher = faster piRNA-guided slicing of the target
How it was run: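 Using HEPES–potassium acetate buffer at 33 °C, 1 nM active affinity-purified piRISC with a single synthetic guide was mixed with 0.1 nM transcribed, DNA-blocked target RNA library for 0–8 or 0–960 min, with or without 500 nM GTSF1 partner protein. Uncleaved targets were sequenced and normalised to depth and to weakly complementary targets, and three trials were pooled with k3 capped at 0.0001 min^-1. A burst-and-steady-state fit gave the pre-steady-state cleavage rate.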

[1] = auxiliary factor: 500 nM mouse GTSF1
[2] = auxiliary factor: none (no GTSF1)

Sequence | pre-steady-state target cleavage rate [1] | pre-steady-state target cleavage rate [2]
UCCUGGUAGAGCUAGCAUAGUAUUUAGUUA | 0.216 ± 0.019 | 0.00986 ± 0.0028
UCCUGGUACAGCUUGCAUAGGUAUUUAGUUA | 0.0078 ± 0.0065 | 0.00574 ± 0.0037
UCCUGGUACACGUUGCAUAGUAUUUAGUUA | 0.19 ± 0.045 | 0.0113 ± 0.0051
UCCUGGAUGUCGUUGCAUAGUAUUUUAGUUA | 0.125 ± 0.02 | 0.00632 ± 0.0029
UCCUGCUACAGCUUCGUUAGUAUUUAGUUA | 0.239 ± 0.022 | 0.00333 ± 0.0027
UCCUGGAUGUCCUUGCAUAGUAUUGUAGUUA | 0.102 ± 0.023 | 0.0041 ± 0.003
UCCUGGAUGUGCAUGCAUAGUUUUUAGUUA | 0.01 ± 0.0069 | 0.00641 ± 0.003
UCCUGGAACAGCUUGCAAAGUUUUUAGUUA | 0.0201 ± 0.0064 | 0.0029 ± 0.0026
UCCUGGAUGUCGAUGCAUAGUAAAUAGUUA | 0.0191 ± 0.0068 | 0.00231 ± 0.0023
UCCUGGAUGAGCUUGGUUAGUAUUUAGUUA | 0.195 ± 0.02 | 0.0158 ± 0.0039
UCCUGCUACAGCUUCGCAUAGUAUUUAGUUA | 0.268 ± 0.019 | 0.00637 ± 0.0021
UCCUGGAUGAGCUUGCAUAGUUAUUUAGUUA | 0.0115 ± 0.0045 | 0.00489 ± 0.0022
UCCUGGAUGUCGUUGCAUAGUAUUCUAGUUA | 0.18 ± 0.045 | 0.00434 ± 0.0027
UCCUGGAUGUCCAUGCAUAGUUUUUAGUUA | 0.0166 ± 0.0043 | 0.00362 ± 0.0023
UCCUGGAUCAGCUUGCAUAGUUUUUUGUUA | 0.0453 ± 0.011 | 0.00417 ± 0.0027
UCCUGGAACAGCUUGCAAUGUAUUUAGUAA | 0.0829 ± 0.011 | 0.00326 ± 0.0026
UCCUGGAUGAGCUUGCAAAGUAUUAAGUUA | 0.0742 ± 0.012 | 0.00449 ± 0.0026
UCCUGGAACAGCUUCGAUAGUAUUUAGUAA | 0.167 ± 0.019 | 0.00446 ± 0.0025
UCCUGGUACUGCUUGCUUAGUAUUUAGUUA | 0.197 ± 0.015 | 0.0115 ± 0.0025
UCCUGGAUGUCCAAGCAUAGUAUUUAGUAA | 0.0187 ± 0.0069 | 0.00309 ± 0.0027

Sequence | pre-steady-state target cleavage rate [1] | pre-steady-state target cleavage rate [2]
UCCUGGAUGUCGUUGCAUAGUAUGUUAGUUA | 0.203 ± 0.042 | 0.00861 ± 0.0031
UCCUGGAUGUGCAUGCAUACUAUUUAGUUA | 0.0253 ± 0.0066 | 0.00586 ± 0.0023
UCCUGGAUGUGCUAUGCAUAGUAUUUAGUUA | 0.141 ± 0.018 | 0.0069 ± 0.0024
UCCUGGAUGUGCUUGCAUAGUAUUUAAUUA | 0.0357 ± 0.011 | 0.00315 ± 0.003
UCCUGGAUGUCGUUGGAUACUAUUUAGUUA | < 0.0001 | < 0.0001
UCCUGGUACAGCUUGCAUAGUAAAAAGUUA | 0.104 ± 0.024 | 0.00471 ± 0.003
UCCUGGAUGAGCUUGCAUAGUAUUUAUGUUA | 0.102 ± 0.021 | 0.00381 ± 0.0034
UCCUGGAUGUGCUUCCUUAGUAUUUAGUUA | 0.0394 ± 0.0077 | 0.00557 ± 0.0022
UCCUGGAUGUCCUUGCUUACUAUUUAGUUA | 0.016 ± 0.0064 | 0.00305 ± 0.0023
UCCUGGAUGUCGUUGCAUAGUAUUUAGUCA | 0.146 ± 0.024 | 0.00639 ± 0.002
UCCUGGAUGAGGAAGCAUAGUAUUUAGUUA | 0.0519 ± 0.012 | 0.00494 ± 0.0027
UCCUGGUACAGCUUGCUAGUAUUUAGUUA | 0.0128 ± 0.0057 | 0.00634 ± 0.002
UCCUGCUACAGCUUGCAUUGAAUUUAGUUA | 0.0223 ± 0.0052 | 0.00353 ± 0.0025
UCCUGGAUGUCCUUACAUAGUAUUUAGUUA | 0.0839 ± 0.012 | 0.00844 ± 0.002
UCCUGGAUGAGCUUGCUUAGUAUUUACUUA | 0.124 ± 0.031 | 0.00394 ± 0.0031
UCCUGGAUGUCCUUGCAUAGAUUUUAGUUA | 0.0121 ± 0.0046 | 0.00402 ± 0.0018
UCCUGGAUGUCGUUGCAUAGUAUUUGAGUUA | 0.145 ± 0.034 | 0.00339 ± 0.0032
UCCUGGAUGUGCUUGCAUAGUAUUAUAGUUA | 0.15 ± 0.025 | 0.006 ± 0.0028
UCCUGGAUCAGCUAGCAUAGUAUUAAGUUA | 0.247 ± 0.019 | 0.00556 ± 0.0019
UCCUGGAUGAGCAUGCAUACUAUUUAGUUA | 0.0556 ± 0.011 | 0.00656 ± 0.0024

Sequence | pre-steady-state target cleavage rate [1] | pre-steady-state target cleavage rate [2]
UCCUGGAUGUGGUUGCAUACUAUUUAGUUA | 0.0175 ± 0.0072 | 0.00525 ± 0.0036
UCCUGGAUCAGCUAGGAUAGUAUUUAGUUA | 0.178 ± 0.013 | 0.00609 ± 0.0017
UCCUGGAUGAGCUAGCAUAGUAUAUAGUUA | 0.242 ± 0.034 | 0.0046 ± 0.0022
UCCUGGAUGUGCUUGGAUAGUAAUUAGUUA | 0.0687 ± 0.014 | 0.00472 ± 0.0026
UCCUGGAUGUCCUUGCAUACAUUUUAGUUA | 0.00731 ± 0.0047 | 0.00422 ± 0.0019
UCCUGGAUGUGCUUGGAUAGUAUUUAGUUA | 0.115 ± 0.013 | 0.00702 ± 0.0024
UCCUGCUAGAGGUUGCAUAGUAUUUAGUUA | 0.2 ± 0.011 | 0.0085 ± 0.0026
UCCUGGUACAGCUAGCAUAGUAUAUAGUUA | 0.183 ± 0.026 | 0.00329 ± 0.0024
UCCUGGAUGUCGAAGCAUAGUAUUUAGUUG [g2:g16:cont:t1G] | 0.0225 ± 0.0063 | 0.00543 ± 0.0019
UCCUCCUUCAGCUUGCAUAGUUUUUAGUUA | 0.0603 ± 0.0091 | 0.00556 ± 0.0016
UCCUGCUACCAGCUUGCAUAGUAUUUAGUUA | 0.24 ± 0.019 | 0.0115 ± 0.0033
UCCUGGAUGUCCUUGCAUAGUAUAAAGUUA | 0.0673 ± 0.015 | 0.00312 ± 0.0028
UCCUGGAUCAGCUUGCAUAGUAUUCUAGUUA | 0.239 ± 0.034 | 0.00658 ± 0.0024
UCCUGGAUCAGCAUGCAUAGUAUUUACUUA | 0.126 ± 0.016 | 0.00358 ± 0.0024
UCCUGGAUGUCCUUGCAUAGUAUUUAGUGA | 0.0966 ± 0.018 | 0.00382 ± 0.0024
UCCUGGAUGUCGAAGCAUAGUAUGUUAGUUA | 0.0233 ± 0.0059 | 0.00487 ± 0.0021
UCCUGGAUGUCGAUGCUUAGUAUUUAGUUA | 0.019 ± 0.0053 | 0.00602 ± 0.0019
UCCUGGAUGAGCAUGCAUAGUAUAUAGUUA | 0.213 ± 0.022 | 0.00752 ± 0.0029
UCCUGGUACAGCUUGGUAAGUAUUUAGUAA | 0.18 ± 0.034 | 0.00367 ± 0.0027
UCCUGGAUGUCGUUGCUUAGUAUUUUGUUA | 0.0541 ± 0.016 | 0.00381 ± 0.0029
